# PubChem BioAssay AID1362 (SRMLSC, 2008)
# In all, about 190,000 compounds went through this assay and about 4,000 (2.1%) were called active. Rule as the data show it: active = inhibition above about 58%; inactive = the rest, inconclusive results apart; tested in S. cerevisiae. The sample as a whole holds a higher share of actives than the screen did.
# Test: growth inhibition of WT strain, primary screen, mitochondrial fusion inhibitor project, WT and mutant strains, chemical genetic (AID 1362)
# Settings: mitochondrial fusion phenotypic screen, at 10 µM
# [1] = WT strain, growth inhibition, stronger effect = higher value
SMILES,inhibition [1],inhibition (mutant strain inhibition) [%]
O=C(N/N=C/c1ccc([N+](=O)[O-])cc1)C(=O)N1CCCC1,11.1% (inactive),10.6
CN(C)c1ccc(/C=N/NC(=O)C(O)c2ccc(Br)cc2)cc1 (stereo not given),-4.38% (inactive),1.15
Cc1ccc(-c2nnn(CC(=O)N(Cc3ccco3)C(C(=O)NC(C)(C)C)c3ccncc3)n2)o1 (stereo not given),-1.04% (inactive),-4.44
COc1ccccc1Oc1ccc(S(=O)(=O)Nc2cccnc2)cc1,7.74% (inactive),7.52
O=C(Nc1ccccc1)/C(=C/c1ccc([N+](=O)[O-])cc1)NC(=O)c1ccccc1,-0.76% (inactive),-8.51
Oc1c(CN2CCN(c3ccc(F)cc3)CC2)cc(Cl)c2cccnc12,-1.47% (inactive),-25
CC(=O)c1cccc(-n2nnnc2SCC(=O)NNC(=O)C2CCCCC2)c1,6.05% (inactive),12.8
Cc1ccc2c(c1)C1CN(C)CCC1N2C(=S)Nc1ccc(OC(F)F)cc1 (stereo not given),17.8% (inactive),8.65
O=C(O)c1cccc(NC(=S)N/N=C/c2c[nH]c3ccccc23)c1,-10.2% (inactive),4.36
COc1ccc(F)cc1C(=O)C1CCCN(C(=O)CCc2ccccn2)C1 (stereo not given),15.2% (inactive),-2.96
Cc1ccc(Sc2cc(N3CCOCC3)nc(-c3ccccc3)n2)cc1,-0.33% (inactive),3.68
CC(=O)N1CCN(S(=O)(=O)c2c(F)cc(F)c(Cl)c2F)CC1,-3.19% (inactive),3.15
CCN(CC)S(=O)(=O)c1ccc(Cl)c(NC(=O)c2ccncc2)c1,-7.6% (inactive),-15.4
C=CCN(CC=C)CCOc1ccccc1[N+](=O)[O-],1.42% (inactive),1.87
CC(/C=C/c1ccccc1)=N\NC(=O)C1CC1(C)c1ccccc1 (stereo not given),71.7% (active),59.3
Cc1nnsc1C(=O)N/N=C/c1cccc(C(F)(F)F)c1,36.2% (inactive),7.39
O=C(CN1CCN(C2CCCCC2)CC1)Nc1ccccc1N1CCCCC1,6.93% (inactive),0.36
CCC(=O)NC(=S)Nc1ccc(NC(=O)c2ccco2)c(Cl)c1,8.3% (inactive),-0.75
Cc1nnc(SCC(=O)NCc2ccccc2)s1,9.71% (inactive),1.45
NC(=O)COC(=O)c1cc(S(=O)(=O)N2CCN(c3ccccc3)CC2)ccc1Cl,-11% (inactive),6.11
Cc1cc(C#N)c(SCC(N)=O)nc1-c1ccc(F)cc1,-8.84% (inactive),0.95
COc1ccc(Cn2c(=O)cc(C)[nH]c2=S)cc1,-15.8% (inactive),-20.1
O=C(Nc1ccc(NC(=O)c2ccco2)c(Cl)c1)c1cccc([N+](=O)[O-])c1,2.21% (inactive),16.7
CCOC(=O)N1CCN(C(=S)Nc2ccc(C)cc2C)CC1,7.78% (inactive),3.64
COc1ccccc1N1CCN(CC(=O)NCCc2ccc(S(N)(=O)=O)cc2)CC1,-0.9% (inactive),3.52
COc1cc(S(=O)(=O)N2CCOCC2)ccc1NC(=O)COc1ccc(N(C)S(=O)(=O)c2ccc(C)cc2)cc1,3.51% (inactive),-4.35
Cc1nn(-c2ccc([N+](=O)[O-])cc2)c(N)c1-c1ccccc1,6.29% (inactive),-26
C/C(N)=C(/C#N)C(=O)COC(=O)CNS(=O)(=O)c1ccc(C)cc1,-9.23% (inactive),5.26

SMILES,inhibition [1],inhibition (mutant strain inhibition) [%]
COc1cccc(CNC(=O)Cc2csc(Nc3nc(=S)[nH]c4ccccc34)n2)c1,2.48% (inactive),7.91
O=c1c(-c2ccc3c(c2)OCCO3)c(C(F)(F)F)oc2cc(O)cc(O)c12,70.7% (active),42.8
COc1ccc2c(c1)CCc1c(C(=O)N3CCc4ccccc4C3)noc1-2,73.9% (active),68
Cc1c(Cl)cccc1NC(=S)N(Cc1ccccc1)Cc1cccnc1,32.8% (inactive),35.6
Cc1ccccc1NCC(=O)N/N=C\c1ccc([N+](=O)[O-])s1,66.5% (active),43.8
COc1ccc(/C=C/C(=O)OCC(=O)Nc2cccc(Oc3ccccc3)c2)c(OC)c1,7.56% (inactive),8.13
CCC1CCCCN1S(=O)(=O)Cc1ccccc1Cl (stereo not given),0.45% (inactive),1.41
COc1ccc(-c2ccc(CNCCCN3CCOCC3)o2)cc1Cl,6.85% (inactive),12.6
Cc1ccc2nc(NCCCNC(=O)c3cnccn3)c(C#N)cc2c1,90.6% (active),-2.29
CCCCc1nc(NCCN)c(C#N)c2c1CSC(C)(C)C2,85.3% (active),31.7
CCN(C(=O)CN1CCN(Cc2ccccc2)CC1)c1c(N)n(Cc2ccccc2)c(=O)[nH]c1=O,-4.65% (inactive),11.9
CC1CN(/C=C/C(=O)C(F)(F)F)CC(C)O1 (stereo not given),-25.3% (inactive),4.39
OC(COc1ccc2ccccc2c1)Cn1cncn1 (stereo not given),4.91% (inactive),-2.41
CCn1nccc1C(=O)Nc1ccc(S(=O)(=O)NC23CC4CC(CC(C4)C2)C3)cc1,64% (active),-11.7
CCOC(=O)C1(Cc2cccc(OC)c2)CCN(C(C)CC(C)(C)O)CC1 (stereo not given),-0.94% (inactive),20.1
CCOC(=O)Cc1csc(SCC(=O)NC(C)C23CC4CC(CC(C4)C2)C3)n1 (stereo not given),59.2% (active),26.1
c1ccc2c(c1)OCC(c1nn3cnnc3s1)O2 (stereo not given),15.5% (inactive),14.4
COCCN(C(=O)C(C)C)c1nnc(-c2ccc(C(C)(C)C)cc2)s1,59% (active),10
Cn1nnnc1SCC(=O)NNC(=O)c1ccc(Br)cc1,-19.9% (inactive),0.05
Cc1nn(C)cc1/C=N/NC(=O)c1sc2ccccc2c1Cl,-10.9% (inactive),2.17
CC(c1ccco1)N(C(=O)c1ccc(S(=O)(=O)N2CCCCC2)cc1)c1ccccn1 (stereo not given),4.63% (inactive),-4.51
CC12CCC(C(=O)N(c3cccc(Cl)c3)C1=O)C2(C)C (stereo not given),15.3% (inactive),1.52
CSC1=N/C(=C\c2ccc3c(c2)OCO3)C(=O)S1,6.07% (inactive),-0.28
COc1ccc(CS(=O)/C(Cl)=C(/Cl)C(=O)Nc2ccc(OC)nc2)cc1 (stereo not given),80% (inactive),83.5
COc1cc(C(=O)NCc2ccc(-n3cccc3)cc2)cc(OC)c1OC,4.37% (inactive),-13.6
Clc1ccc(COn2c(-c3ccc(Cl)cc3Cl)nc3ncccc32)cc1,73.2% (active),48.6
O=C(COc1ccccc1[N+](=O)[O-])NC1CC1,-0.95% (inactive),8.16
